# In ChEMBL document CHEMBL3988442, “University of Dundee, Small-Polar-MMV Screening Library” (2021):
# Hit rate of the full screen: of about 66,000 compounds, about 960 (1.5%) showed an effect of 50% or more. What follows is part of a selection rich in strong results, with near analogues and random picks from the rest.
# System: Trypanosoma brucei
# Test: Trypanosoma brucei 72 hour study
# Type: functional, organism-based
# Set-up: scale not given: in the data most compounds retested in dose-response had high values
compound,measurement,setting,value
COc1ncccc1CNC(=O)NCc1ccco1,Percent Effect,10 µM,-3.742%
same,Percent Effect,"30.3 µM, […]",11.99%
Cc1ccc(CN2CC[C@H]3[C@H](CC(Cn4cccn4)N3C)C2)s1.O=C(O)C(F)(F)F.O=C(O)C(F)(F)F.O=C(O)C(F)(F)F (some centres not stated),Percent Effect,"30.3 µM, […]",2.612%
O=C(CC1CC1)N1CC[C@@H]2[C@H](CC1)N(Cc1cccnc1)CCS2(=O)=O.O=C(O)C(F)(F)F.O=C(O)C(F)(F)F,Percent Effect,"30.3 µM, […]",-63.96%
Cc1cccc(OC2CCN(c3nccnc3C#N)CC2)n1,Percent Effect,"30.3 µM, […]",-52.89%
Cc1cccc(OC2CCN(c3ccc(C#N)cn3)CC2)n1,Percent Effect,"30.3 µM, […]",86.54%
Cc1cccc(OC2CCN(c3ncc(C#N)cc3Cl)CC2)n1,Percent Effect,"30.3 µM, […]",2.665%
CCn1cc(NS(=O)(=O)c2ccc(Br)s2)c(C(N)=O)n1,Percent Effect,"30 µM, 30.03 µM",-24.98%
O=C(Nc1cnccn1)[C@H]1CC[C@@H]2[C@@H](CCN2Cc2ccoc2)O1.O=C(O)C(F)(F)F,Percent Effect,"30.3 µM, […]",-117.8%
COc1cc(F)ccc1N(C)Cc1ccccn1,Percent Effect,"30 µM, 30.03 µM",73.53%
COc1cc(F)ccc1N(C)Cc1ccncc1,Percent Effect,"30 µM, 30.03 µM",-66.27%
COc1cc(F)ccc1N(C)Cc1cccnc1,Percent Effect,"30 µM, 30.03 µM",-106.7%
Cc1c(-c2cccs2)nn2c(O)c3c(nc12)CN(C(=O)C1CC1)C3,Percent Effect,"30.3 µM, […]",9.41%
Cc1ccc(N2CCN(C(=O)CCc3n[nH]c(C)c3C)CC2=O)cc1,Percent Effect,"30 µM, 30.03 µM",-42.04%
CC(=O)c1cc(CN2C[C@H]3CC[C@@H]2CN(S(C)(=O)=O)C3)cs1,Percent Effect,"30 µM, 30.03 µM",91.04%
CN(C)S(=O)(=O)N1C[C@@H]2CC[C@H](C1)N(Cc1ccc3nsnc3c1)C2,Percent Effect,"30 µM, 30.03 µM",2.112%
CC(=O)c1cc(CN2C[C@H]3CC[C@@H]2CN(S(=O)(=O)N(C)C)C3)cs1,Percent Effect,"30 µM, 30.03 µM",79.15%
CS(=O)(=O)N1C[C@@H]2CC[C@H](C1)N(Cc1ccc3nsnc3c1)C2,Percent Effect,"30 µM, 30.03 µM",-23.46%
CS(=O)(=O)N1C[C@@H]2CC[C@H](C1)N(Cc1ccsc1)C2,Percent Effect,"30 µM, 30.03 µM",-69.04%
CN(C)S(=O)(=O)N1C[C@@H]2CC[C@H](C1)N(Cc1ccc(F)c(F)c1)C2,Percent Effect,"30 µM, 30.03 µM",-42.84%
CC(C)(C)C(CCO)NC(=O)Nc1ccncc1 (configuration not stated),Percent Effect,"30.3 µM, […]",-3.299%
COCCCNC(=O)CCn1ncc2c(Cl)cccc21,Percent Effect,"30.3 µM, […]",-21.64%
COCCCNC(=O)CCn1nc(C)c2ccccc21,Percent Effect,"30 µM, 30.03 µM",61.88%
CCOCCCNC(=O)CCCC(=O)n1nc(C)c2ccccc21,Percent Effect,"30 µM, 30.03 µM",-9.537%
Nc1ccc(C(=O)N2CCCC(C(=O)CCc3ccccc3)C2)cn1 (configuration not stated),Percent Effect,"30 µM, 30.03 µM",42.45%
Cn1cc(N2CC3(CCN(Cc4ccoc4)CC3)OCC2=O)cn1.O=C(O)C(F)(F)F,Percent Effect,"30 µM, 30.03 µM",-14.91%
CCOC(=O)c1n[nH]cc1-c1cncn1CCn1nc(C)c(C)c1C.Cl,Percent Effect,"30.3 µM, […]",-11.29%
Cc1ncsc1C(=O)NC1CCN(CC(=O)N(C)c2ccccc2)CC1,Percent Effect,"30 µM, 30.03 µM",32.24%
Cc1ncsc1C(=O)NC1CCN(CC(N)=O)CC1,Percent Effect,"30.3 µM, […]",10.5%
Cc1ncsc1C(=O)NC1CCN(CC(=O)NCc2ccccc2)CC1,Percent Effect,"30 µM, 30.03 µM",57.29%
O=C(c1coc(COc2cccc3cnccc23)n1)N1CCSCC1,Percent Effect,"30.3 µM, […]",-189.8%
O=C(c1coc(COc2cccc3cnccc23)n1)N1CCCCCC1,Percent Effect,"30.3 µM, […]",-73.19%
CC1CCCCN1C(=O)c1coc(COc2cccc3cnccc23)n1 (configuration not stated),Percent Effect,"30.3 µM, […]",103.3%
Cc1noc(Cl)c1CCC(=O)N1CCN(c2ccccc2)CC1,Percent Effect,"30.3 µM, […]",16.11%
Cc1noc(Cl)c1CCC(=O)N1CCN(c2ncccn2)CC1,Percent Effect,"30 µM, 30.03 µM",-22.8%
Cc1cccc(N2CCN(C(=O)CCc3c(C)noc3Cl)CC2)c1,Percent Effect,"30.3 µM, […]",55.23%
CN(CCC(O)c1ccccc1)Cc1nc(-c2ccccc2)no1 (configuration not stated),Percent Effect,"30.3 µM, […]",-13.82%
same,Percent Effect,"10 mM, 10 mM as filed; unlikely as a test dose",-49.39%
CC(C)CN1CCC2(C1)CN(S(=O)(=O)c1cn(C)cn1)C2.O=C(O)C(F)(F)F.O=C(O)C(F)(F)F,Percent Effect,"30.3 µM, […]",-13.21%
Cc1ccccc1CN1CCC(c2nn(CCN)c3nccnc23)C1 (configuration not stated),Percent Effect,"30.3 µM, […]",24.84%
COc1ccccc1CN1CCC(c2nn(CCN)c3nccnc23)C1 (configuration not stated),Percent Effect,"30.3 µM, […]",99.59%
NCCn1nc(C2CCN(Cc3ccccc3Cl)C2)c2nccnc21 (configuration not stated),Percent Effect,"30.3 µM, […]",22.22%
COCC(=O)N1C[C@@H]2CCCO[C@@H]2[C@H](N(C)Cc2ccco2)C1.O=C(O)C(F)(F)F,Percent Effect,"30 µM, 30.03 µM",-11.7%
O=C(O)C(F)(F)F.O=C1N(Cc2cccc(F)c2)CCC12CCN(c1ccccn1)CC2,Percent Effect,"30.3 µM, […]",-2.034%
CNCC[C@H]1CC(C)(C)Oc2ccc(OCC3CC3)cc21,Percent Effect,"30.3 µM, […]",86.36%
COc1ccc2c(c1)[C@@H](CCNC(C)=O)CC(C)(C)O2,Percent Effect,"30.3 µM, […]",-14.03%
CNCC[C@H]1CC(C)(C)Oc2ccc(OC)cc21,Percent Effect,"30.3 µM, […]",-16.4%
CN(C)c1nc2c(c(N3CCC4(CC3)CNC(=O)C4)n1)CCCC2,Percent Effect,"30 µM, 30.03 µM",23.78%
Cc1nc(N(C)C)nc(N2CCC3(CC2)CNC(=O)O3)c1C,Percent Effect,"30 µM, 30.03 µM",-29.71%
CN(C)c1nc2c(c(N3CCCC4(CC3)CNC(=O)O4)n1)CCCC2 (configuration not stated),Percent Effect,"30 µM, 30.03 µM",52.4%
CN(C)S(=O)(=O)N1C[C@@H](OCc2cccnc2)[C@H]2OCCC[C@H]21.O=C(O)C(F)(F)F,Percent Effect,"30 µM, 30.03 µM",-11.52%
CN(Cc1cccc(OC(F)F)c1)Cc1nc2c(cnn2C)c(=O)[nH]1,Percent Effect,"30.3 µM, […]",-25.39%
CN(CCS(=O)(=O)c1cc(Cl)ccc1Cl)CC(=O)Nc1ccc(F)cc1,Percent Effect,"30 µM, 30.03 µM",64.98%
CN(CCS(=O)(=O)c1cc(Cl)ccc1Cl)CC(N)=O,Percent Effect,"30 µM, 30.03 µM",-15.71%
CN(CCS(=O)(=O)c1cc(Cl)ccc1Cl)CC(=O)Nc1cccc(F)c1,Percent Effect,"30 µM, 30.03 µM",-17.26%
CC(=O)NC[C@]1(O)CCN(C(=O)c2ccc3c(c2)OCO3)C[C@H]1O,Percent Effect,"30.3 µM, […]",-26.03%
c1cc2cc[nH]c2c(CC2CN(Cc3cscn3)C2)n1,Percent Effect,"30.3 µM, […]",-15.51%
Cc1cnc(N2CCOCC3(CCN(c4ccccn4)C3)C2)nc1.O=C(O)C(F)(F)F.O=C(O)C(F)(F)F (configuration not stated),Percent Effect,"30 µM, 30.03 µM",-35.16%
CC(=O)NCC(=O)N1CCC2(CC1)C(=O)N(CC1CC1)c1ccccc12,Percent Effect,"30.3 µM, […]",-5.541%
CN(C)[C@H]1CCCCN(C(=O)c2cccc(-c3cccc(F)c3)c2)C1,Percent Effect,"30 µM, 30.03 µM",59.87%
CN(C)C1CCCN(C(=O)c2cccc(-c3ncc[nH]3)c2)CC1 (configuration not stated),Percent Effect,"30 µM, 30.03 µM",-3.463%
CN(C)[C@H]1CCCCN(C(=O)c2cccc(N3CCS(=O)(=O)CC3)c2)C1,Percent Effect,"30 µM, 30.03 µM",11.69%
